According to PubChem BioAssay (NCI):
The panel holds about 83,000 compounds, 20% with a hit somewhere; the sample as a whole holds those more often.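 Cells were grown in 96-well plates and exposed to the test compound at a single concentration for 48 hours; results are reported as percent growth, with values below 10 considered active.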 Activity calls are given as the source filed them.

tested on: HS 578T breast; assay: NCI-60 one-dose screen, 48 h (100 = growth as untreated, 0 = no growth, -100 = all killed); conditions: 10 µM

Row | Compound | growth
1 | CSc1nc(S(C)(=O)=O)nc2[nH]c(=O)[nH]c12 | 111% (inactive)
2 | CC1(C)N=C(N)N=C(N)N1c1cccc(C#N)c1 | 88.2% (inactive)
3 | O=C(N/N=C/c1cc([N+](=O)[O-])ccc1O)c1cccc2ccccc12 | 64.1% (inactive)
4 | O=c1c(Br)ccc(Br)cc1Br | 43.4% (inactive)
5 | CC(=O)COc1ccc(Cl)cc1Cl | 117% (inactive)
6 | Cc1cn(-c2cc(F)cc(NC(=O)c3ccc(C)c(Nc4nccc(-c5cccnc5)n4)c3)c2)cn1 | 38.5% (inactive)
7 | O=C(O)Cc1ccc(O)c(O)c1 | 90% (inactive)
8 | O=C1OC(C(Cl)(Cl)Cl)OC1C(Cl)(Cl)Cl (centres undefined) | 117% (inactive)
9 | O=C1/C(=C/c2cccc(F)c2)Cc2ccccc21 | 181% (inactive)
10 | CCN1C(=O)CC(SC2CC(=O)N(CC)C2=O)C1=O (centres undefined) | 101% (inactive)
11 | Cc1ccc(C2NC(=S)N3C(c4ccc(C)cc4)NC(=S)N23)cc1 (centres undefined) | 26.4% (inactive)
12 | COc1cc2nc(SCC(=O)Nc3cc(OC)c(OC)c(OC)c3)n(Cc3ccccc3)c(=O)c2cc1OC | 24.9% (inactive)
13 | Cc1c(C(N)=O)sc2c1c(=O)n(Cc1ccccc1)c1nnc(-c3ccc(Br)cc3)n21 | 73.6% (inactive)
14 | Nc1nc(N)c(N)c(Nc2ccc(CCO)cc2)n1 | 100% (inactive)
15 | CN(C)c1ccc(/C=N/NC(=O)c2cccc3ccccc23)c(Cl)c1 | 42.2% (inactive)
16 | COc1ccc(-c2nn(-c3cccc(Cl)c3)cc2-c2c(C#N)c(N)n(N)c(=O)c2C#N)cc1 | 58.2% (inactive)
17 | CCOC(=O)c1cocc1C(=O)O | 100% (inactive)
18 | CC(C)(C)c1nn(-c2ccccc2)c2c1CC1(CN2Cc2ccc(Cl)cc2)C(=O)c2ccccc2C1=O | 110% (inactive)

Row | Compound | growth
19 | NC(N)=N/N=C(\N=Nc1ccccc1)c1ccc(Cl)cc1 | 65.2% (inactive)
20 | O=C(c1ccccc1)N(C(=O)c1ccccc1)N1CCCC1 | 105% (inactive)
21 | COC1=CC(=O)OC(c2ccc(OC)cc2)C1 (centres undefined) | 111% (inactive)
22 | Cc1nn(-c2ccccc2)c2nc(Cl)c(C=O)c(-c3ccccc3)c12 | 112% (inactive)
23 | COC(=O)CC[C@@H](C)[C@H]1CC[C@H]2[C@@H]3CC[C@@H]4C[C@H](O)CC[C@]4(C)[C@H]3C[C@H](O)[C@]12C | 114% (inactive)
24 | COc1ccc(C(=O)CC(CC(=O)c2ccc(OC)cc2)c2c(C)nn(-c3ccccc3)c2Cl)cc1 | 94.4% (inactive)
25 | Cc1cc(Br)nnc1Br | 110% (inactive)
26 | COc1ccc2c(c1)C(CC(=O)NN)CCC2 (centres undefined) | 102% (inactive)
27 | COc1ccccc1N1CCCSC1=Nc1ccccc1 | 117% (inactive)
28 | Cc1ccc(C(SCC(N)C(=O)O)(c2ccc(C)cc2)c2ccc(C)cc2)cc1 (centres undefined) | -15.3% (active)
29 | CC1OC2CC(=O)OC2C2=C1C(=O)c1c(O)c3c(c(O)c1C2=O)C1CC(O)C3(O)C(C)O1 (centres undefined) | -12.3% (active)
30 | O=C1c2ccccc2C(=O)N1CCCCNc1ccccc1 | 103% (inactive)
31 | CCCCN1C(=O)CC(SC2CC(=O)N(CCCC)C2=O)C1=O (centres undefined) | 103% (inactive)
32 | CN(C)c1nc(N)c2nccnc2n1 | 105% (inactive)
33 | CCn1c2ccc(O)cc2c2c(C)c3c[n+](C)ccc3c(C)c21 | -0.0943% (active)
34 | C=C1CCC2(C#N)[C@H]3[C@H](CC[C@@H]2C)[C@@H](C)C[C@@H](CC(C)(C)NC(=O)CN2CCC2=O)[C@H]13 (some centres undefined) | 74.3% (inactive)
35 | COc1cc(C2CC(c3cc(Cl)c(C)cc3O)=NN2c2ccc(S(N)(=O)=O)cc2)cc(OC)c1OC (centres undefined) | 30.3% (inactive)

tested on: NCI/ADR-RES ovarian; assay: as above; conditions: 10 µM

Row | Compound | growth
36 | CSc1nc(S(C)(=O)=O)nc2[nH]c(=O)[nH]c12 | 110% (inactive)
37 | CC1(C)N=C(N)N=C(N)N1c1cccc(C#N)c1 | 75% (inactive)
38 | Nc1cc(-c2ccc(Cl)cc2)nn1-c1nc2ccccc2nc1Cc1ccccc1 | 87.5% (inactive)
39 | O=C(N/N=C/c1cc([N+](=O)[O-])ccc1O)c1cccc2ccccc12 | 10.6% (inactive)
40 | O=c1c(Br)ccc(Br)cc1Br | -15.3% (active)
41 | CC(=O)COc1ccc(Cl)cc1Cl | 111% (inactive)
42 | Cc1cn(-c2cc(F)cc(NC(=O)c3ccc(C)c(Nc4nccc(-c5cccnc5)n4)c3)c2)cn1 | 59.9% (inactive)
43 | O=C(O)Cc1ccc(O)c(O)c1 | 111% (inactive)
44 | O=C1OC(C(Cl)(Cl)Cl)OC1C(Cl)(Cl)Cl (centres undefined) | 108% (inactive)
45 | O=C1/C(=C/c2cccc(F)c2)Cc2ccccc21 | 102% (inactive)
46 | CCN1C(=O)CC(SC2CC(=O)N(CC)C2=O)C1=O (centres undefined) | 98.7% (inactive)
47 | Cc1ccc(C2NC(=S)N3C(c4ccc(C)cc4)NC(=S)N23)cc1 (centres undefined) | 19% (inactive)
48 | Cc1c(C(N)=O)sc2c1c(=O)n(Cc1ccccc1)c1nnc(-c3ccc(Br)cc3)n21 | 6.12% (active)
49 | Nc1nc(N)c(N)c(Nc2ccc(CCO)cc2)n1 | 103% (inactive)
50 | CN(C)c1ccc(/C=N/NC(=O)c2cccc3ccccc23)c(Cl)c1 | -9.37% (active)
51 | COc1ccc(-c2nn(-c3cccc(Cl)c3)cc2-c2c(C#N)c(N)n(N)c(=O)c2C#N)cc1 | 90.4% (inactive)
52 | CCOC(=O)c1cocc1C(=O)O | 107% (inactive)
53 | CC(C)(C)c1nn(-c2ccccc2)c2c1CC1(CN2Cc2ccc(Cl)cc2)C(=O)c2ccccc2C1=O | 84.3% (inactive)
54 | NC(N)=N/N=C(\N=Nc1ccccc1)c1ccc(Cl)cc1 | 8.53% (active)
55 | O=C(c1ccccc1)N(C(=O)c1ccccc1)N1CCCC1 | 102% (inactive)

Row | Compound | growth
56 | COC1=CC(=O)OC(c2ccc(OC)cc2)C1 (centres undefined) | 102% (inactive)
57 | Cc1nn(-c2ccccc2)c2nc(Cl)c(C=O)c(-c3ccccc3)c12 | 82.8% (inactive)
58 | COC(=O)CC[C@@H](C)[C@H]1CC[C@H]2[C@@H]3CC[C@@H]4C[C@H](O)CC[C@]4(C)[C@H]3C[C@H](O)[C@]12C | 106% (inactive)
59 | COc1ccc(C(=O)CC(CC(=O)c2ccc(OC)cc2)c2c(C)nn(-c3ccccc3)c2Cl)cc1 | 95.5% (inactive)
60 | CCOc1ccccc1/C=N\N=C(\N)N/N=C/c1ccccc1OCC | 3.57% (active)
61 | Cc1cc(Br)nnc1Br | 120% (inactive)
62 | COc1ccc2c(c1)C(CC(=O)NN)CCC2 (centres undefined) | 108% (inactive)
63 | COc1ccccc1N1CCCSC1=Nc1ccccc1 | 103% (inactive)
64 | CCCCCCCCCCCC[n+]1c(C)cc(N)c2ccccc21 | 53.3% (inactive)
65 | Cc1ccc(C(SCC(N)C(=O)O)(c2ccc(C)cc2)c2ccc(C)cc2)cc1 (centres undefined) | 57.8% (inactive)
66 | CC1OC2CC(=O)OC2C2=C1C(=O)c1c(O)c3c(c(O)c1C2=O)C1CC(O)C3(O)C(C)O1 (centres undefined) | 1.39% (active)
67 | O=C1c2ccccc2C(=O)N1CCCCNc1ccccc1 | 103% (inactive)
68 | Fc1ccc(C(c2ccc(F)cc2)C(Cl)Cl)cc1 | 107% (inactive)
69 | CCCCN1C(=O)CC(SC2CC(=O)N(CCCC)C2=O)C1=O (centres undefined) | 111% (inactive)
70 | O=[N+]([O-])c1ccc(NCSc2ccc(Cl)cc2)cc1 | 102% (inactive)
71 | CN(C)c1nc(N)c2nccnc2n1 | 99.2% (inactive)
72 | CCn1c2ccc(O)cc2c2c(C)c3c[n+](C)ccc3c(C)c21 | 81% (inactive)
73 | C=C1CCC2(C#N)[C@H]3[C@H](CC[C@@H]2C)[C@@H](C)C[C@@H](CC(C)(C)NC(=O)CN2CCC2=O)[C@H]13 (some centres undefined) | 59.2% (inactive)
74 | COc1cc(C2CC(c3cc(Cl)c(C)cc3O)=NN2c2ccc(S(N)(=O)=O)cc2)cc(OC)c1OC (centres undefined) | 3.9% (active)
